# Assay results taken from ChEMBL document CHEMBL1961873, “Compounds: GSK PKIS; Assays: Nanosyn kinase panel” (2012).
# Key:
# [1] = biological target: T1, Serine/threonine-protein kinase TBK1 (Homo sapiens) (UniProt Q9UHD2); details: at 1 µM;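 also: values are mean inhibition of TBK1, screened as part of the GSK published kinase inhibitor set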
# T1 sequence (whole entry): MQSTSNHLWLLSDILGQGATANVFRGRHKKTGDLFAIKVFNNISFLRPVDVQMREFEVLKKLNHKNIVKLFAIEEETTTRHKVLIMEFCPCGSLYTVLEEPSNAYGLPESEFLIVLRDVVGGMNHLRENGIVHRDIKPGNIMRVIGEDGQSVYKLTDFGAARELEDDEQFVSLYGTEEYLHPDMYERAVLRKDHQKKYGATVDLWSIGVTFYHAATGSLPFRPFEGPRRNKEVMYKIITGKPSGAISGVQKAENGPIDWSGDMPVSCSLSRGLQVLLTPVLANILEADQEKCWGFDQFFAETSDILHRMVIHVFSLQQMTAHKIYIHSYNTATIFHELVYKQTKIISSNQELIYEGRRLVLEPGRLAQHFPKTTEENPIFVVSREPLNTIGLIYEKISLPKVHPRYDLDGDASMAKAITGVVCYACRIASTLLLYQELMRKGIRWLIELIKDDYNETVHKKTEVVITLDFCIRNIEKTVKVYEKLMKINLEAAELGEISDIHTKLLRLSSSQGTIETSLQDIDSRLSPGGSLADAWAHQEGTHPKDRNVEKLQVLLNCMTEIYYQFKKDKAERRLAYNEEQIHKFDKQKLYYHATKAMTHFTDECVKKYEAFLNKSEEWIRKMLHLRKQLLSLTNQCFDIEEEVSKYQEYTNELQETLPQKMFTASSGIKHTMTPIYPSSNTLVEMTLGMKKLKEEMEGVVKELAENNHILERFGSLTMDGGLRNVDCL
# [2] = biological target: T2, Testis-specific serine/threonine-protein kinase 1 (Homo sapiens) (UniProt Q9BXA7); details: at 0.1 µM
# T2 sequence (whole entry): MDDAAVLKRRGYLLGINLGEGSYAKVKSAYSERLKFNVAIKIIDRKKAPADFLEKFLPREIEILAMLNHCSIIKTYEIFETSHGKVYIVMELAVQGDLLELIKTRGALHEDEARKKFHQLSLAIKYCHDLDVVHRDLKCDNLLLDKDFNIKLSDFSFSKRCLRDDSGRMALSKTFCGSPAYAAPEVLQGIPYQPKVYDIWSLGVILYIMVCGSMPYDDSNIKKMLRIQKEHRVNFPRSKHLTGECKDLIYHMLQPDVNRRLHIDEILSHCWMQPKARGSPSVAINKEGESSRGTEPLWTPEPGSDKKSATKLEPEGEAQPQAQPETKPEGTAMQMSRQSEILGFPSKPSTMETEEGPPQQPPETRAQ
# [3] = biological target: T2, Testis-specific serine/threonine-protein kinase 1 (Homo sapiens); details: at 1 µM
# [4] = biological target: T3, Testis-specific serine/threonine-protein kinase 2 (Homo sapiens) (UniProt Q96PF2); details: at 0.1 µM
# T3 sequence (whole entry): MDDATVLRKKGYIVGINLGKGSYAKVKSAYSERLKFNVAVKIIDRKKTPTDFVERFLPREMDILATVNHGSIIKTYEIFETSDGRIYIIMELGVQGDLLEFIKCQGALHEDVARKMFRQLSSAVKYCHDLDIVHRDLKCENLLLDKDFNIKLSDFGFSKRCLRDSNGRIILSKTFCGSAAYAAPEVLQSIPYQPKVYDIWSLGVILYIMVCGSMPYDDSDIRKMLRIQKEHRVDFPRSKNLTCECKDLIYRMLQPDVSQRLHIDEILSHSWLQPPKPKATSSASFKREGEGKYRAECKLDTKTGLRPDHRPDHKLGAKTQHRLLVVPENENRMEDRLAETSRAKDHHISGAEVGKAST
# [5] = biological target: T3, Testis-specific serine/threonine-protein kinase 2 (Homo sapiens); details: at 1 µM
# [6] = biological target: Casein kinase I isoform alpha (Homo sapiens) (UniProt P48729); details: at 0.1 µM
# [7] = biological target: Casein kinase I isoform alpha (Homo sapiens) (UniProt P48729); details: at 1 µM
# [8] = biological target: Casein kinase I isoform gamma-1 (Homo sapiens) (UniProt Q9HCP0); details: at 0.1 µM
# [9] = biological target: Casein kinase I isoform gamma-1 (Homo sapiens) (UniProt Q9HCP0); details: at 1 µM
# [10] = biological target: Casein kinase I isoform gamma-2 (Homo sapiens) (UniProt P78368); details: at 0.1 µM;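 also: values are mean inhibition figures reported as part of the GSK PKIS dataset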
# Chain of Casein kinase I isoform gamma-2 (Homo sapiens) (P78368 whole entry, looked up, canonical isoform): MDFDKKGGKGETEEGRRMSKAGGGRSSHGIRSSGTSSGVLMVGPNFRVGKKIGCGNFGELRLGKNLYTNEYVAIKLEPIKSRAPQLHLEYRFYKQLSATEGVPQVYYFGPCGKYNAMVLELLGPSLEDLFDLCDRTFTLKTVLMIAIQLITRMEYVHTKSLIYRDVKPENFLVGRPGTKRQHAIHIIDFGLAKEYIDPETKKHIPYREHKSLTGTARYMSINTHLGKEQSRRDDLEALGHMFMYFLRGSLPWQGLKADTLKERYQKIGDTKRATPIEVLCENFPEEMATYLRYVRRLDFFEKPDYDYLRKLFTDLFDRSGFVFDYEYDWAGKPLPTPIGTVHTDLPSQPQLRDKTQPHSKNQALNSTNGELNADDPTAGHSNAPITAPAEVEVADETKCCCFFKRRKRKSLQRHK
# Chain of Casein kinase I isoform alpha (Homo sapiens) (P48729 2-337 limits assumed): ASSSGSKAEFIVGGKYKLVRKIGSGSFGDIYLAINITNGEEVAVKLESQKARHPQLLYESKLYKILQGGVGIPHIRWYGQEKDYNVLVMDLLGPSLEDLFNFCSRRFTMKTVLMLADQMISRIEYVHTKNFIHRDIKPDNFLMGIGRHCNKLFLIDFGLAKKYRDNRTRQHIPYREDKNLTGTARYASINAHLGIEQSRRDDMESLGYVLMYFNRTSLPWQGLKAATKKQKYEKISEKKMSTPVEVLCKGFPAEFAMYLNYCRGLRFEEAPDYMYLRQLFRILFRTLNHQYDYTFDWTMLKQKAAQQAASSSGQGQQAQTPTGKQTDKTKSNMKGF
# Chain of Casein kinase I isoform gamma-1 (Homo sapiens) (Q9HCP0 whole entry, looked up, canonical isoform): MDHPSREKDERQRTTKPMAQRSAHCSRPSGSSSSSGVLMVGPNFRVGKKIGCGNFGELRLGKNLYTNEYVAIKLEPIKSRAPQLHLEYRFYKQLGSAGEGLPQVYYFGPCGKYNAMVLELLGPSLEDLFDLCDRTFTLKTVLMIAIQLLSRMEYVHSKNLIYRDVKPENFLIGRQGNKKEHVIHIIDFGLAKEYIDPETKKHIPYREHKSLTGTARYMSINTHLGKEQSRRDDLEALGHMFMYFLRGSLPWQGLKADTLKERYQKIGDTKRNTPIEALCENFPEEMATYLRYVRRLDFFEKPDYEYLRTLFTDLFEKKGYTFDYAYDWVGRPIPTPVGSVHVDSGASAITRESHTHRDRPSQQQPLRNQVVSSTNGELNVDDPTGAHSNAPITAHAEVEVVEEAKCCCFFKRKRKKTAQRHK
SMILES,inhibition [1] [%],inhibition [2] [%],inhibition [3] [%],inhibition [4] [%],inhibition [5] [%],inhibition [6] [%],inhibition [7] [%],inhibition [8] [%],inhibition [9] [%],inhibition [10] [%]
COc1ccc(-c2cc(-c3c[nH]nc3-c3ccccn3)ccn2)cc1,6.38,3.33,5.54,2.38,3.88,3.31,11.5,4.71,5.78,3.51
CNC(=O)c1cc(-c2ccc(F)cc2)cc(-c2ccc(S(=O)(=O)N3CCCC3)cc2)c1N,1.13,2.57,3.21,1.51,1.66,2.27,3.11,2.3,2.21,2.4
COc1cc(Nc2nccc(Nc3ccc4c(C)n[nH]c4c3)n2)cc(OC)c1OC,26.3,1.79,12.6,-0.93,-0.95,0.44,0.47,2.35,1.23,-0.28
[O-][S+]1CCN(Cc2ccc(-c3ccc4ncnc(Nc5ccc(OCc6cccc(F)c6)c(Cl)c5)c4c3)o2)CC1,5.41,5.74,5.31,3.26,3.22,5.02,4.04,4.04,5.15,3.65
c1ccc(-c2nc3n(c2-c2ccc4c(c2)OCO4)CCC3)nc1,2.71,0.83,-0.01,0.79,0.57,22.2,60.1,1.06,2.79,1.64
CN1CCC(n2cnc(-c3ccc(F)cc3)c2-c2ccnc(Nc3ccccc3)n2)CC1,2.8,3.05,3.21,2.5,2.86,53.5,83.6,7.05,42,4.57
N#Cc1c(NC(=O)CN2CCOCC2)sc2c1CCCC2,4.24,-0.56,3.34,1.22,2.29,6.79,6.01,3.78,5.69,3.2
CNC(=O)c1cccc(C#Cc2cncnc2Nc2ccc(OCc3cccc(F)c3)c(Cl)c2)c1,0.61,1.65,1.56,1.7,2.08,-4.8,0.1,1.2,1.46,1.23
O=C(O[C@H]1CN[C@H](C#Cc2cc3ncnc(Nc4ccc(Cc5ccccc5)cc4)c3s2)C1)N1CCOCC1,1.65,0.42,0.57,1.12,-0.88,0.51,1.74,2.25,2.28,2.49
CN1CCC(n2cnc(-c3ccc(F)cc3)c2-c2ccnc(N)n2)CC1,3.54,2.05,3.07,2.28,1.61,30.1,73.1,1.88,9.03,1.68
COc1cc2c(cc1Nc1nc(Nc3ccsc3C(N)=O)c3cc[nH]c3n1)N(C(=O)CN(C)C)CCC2(C)C,50.7,94.6,96.3,87.4,94.6,4.27,14.9,6.43,21.1,3.76
CN(C)CCOc1ccc(-c2nc(-c3ccncc3)c(-c3ccc4c(c3)CC/C4=N\O)[nH]2)cc1,3.98,1.85,2.25,3.34,2.43,3.41,7.2,2.51,4.6,2.26
CS(=O)(=O)CCNCc1coc(-c2ccc3ncnc(Nc4ccc(OCc5ccccc5)cc4)c3c2)c1,2.44,1.84,3.84,2.99,2.93,1.56,4.42,1.97,2.4,1.63
CCc1nn2ncccc2c1-c1ccnc(NC2CC2)n1,3.02,1.98,3.93,1.82,2.06,4.3,15.9,1.08,2.03,1.32
FC(F)(F)c1cccc(-c2nn3ncccc3c2-c2ccnc(Nc3ccc4c(c3)OCCO4)n2)c1,2.28,2.75,1.2,-0.07,-1.1,1.53,4.39,2.58,4.21,1.92
COc1ccc(-c2oc3ncnc(N)c3c2-c2ccc(NC(=O)Nc3cc(C(F)(F)F)ccc3F)cc2)cc1,3.95,4.93,5.3,3.63,3.45,3.27,3.17,2.43,3.7,2.18
c1cc(-c2cnn3nc(N4CCOCC4)ccc23)nc(NC2CC2)n1,6.36,2.66,5.12,0.16,-3.76,5.43,15.8,3.42,8.05,3.35

SMILES,inhibition [1] [%],inhibition [2] [%],inhibition [3] [%],inhibition [4] [%],inhibition [5] [%],inhibition [6] [%],inhibition [7] [%],inhibition [8] [%],inhibition [9] [%],inhibition [10] [%]
COc1ccc2c(-c3ccnc(Nc4cccc(OC(F)(F)F)c4)n3)cnn2n1,31.6,3.88,7,3.39,2.18,2.85,9.17,3.59,6.06,3.21
NS(=O)(=O)c1ccc(N/N=C2\C(=O)Nc3ccc4ncccc4c32)cc1,50.4,5.63,34.9,0.69,4.1,4.04,21.3,2.39,8.12,1.41
Fc1ccc(-c2nn3ccccc3c2-c2ccncc2)cc1,0.18,1.12,1.44,-0.56,0.24,13.7,58.4,1.48,8.01,1.65
CC1=C(C(=O)Nc2cc(Cl)c3[nH]ncc3c2)C(c2ccc(C(F)(F)F)cc2)CC(=O)N1 (stereo not given),3.48,3.52,3.9,2.37,1.37,1.86,2.49,2.91,3.25,2.31
COc1ccc(-c2cc3c(N)ncnc3o2)cc1,1.62,-1.68,1.43,-1.12,-0.58,-2.35,-1.14,-1.13,-0.49,-0.59
COc1cc(N2CCN(C(C)C)CC2)ccc1Nc1nc(Nc2ccc(F)cc2C(N)=O)c2cc[nH]c2n1,6.76,82.8,95.4,58.6,90.8,12.4,58.3,9.86,42.2,7.97
CCn1c(-c2nonc2N)nc2c(C#CC(C)(C)O)nc(OC[C@H](N)c3ccccc3)cc21,6.85,7.96,44.1,0.93,2.24,2.03,11.4,1.99,5.61,1.71
Fc1cccc(COc2ccc(Nc3ncnc4sc(-c5ccco5)cc34)cc2Cl)c1,2.89,2.79,3.11,0.52,2.23,3.24,3.14,4.55,4.42,4.05
CNC(=O)c1cncc(/C=C/c2ccccc2Cl)c1,4.1,0.22,1.52,-0.03,2.91,0.76,-0.31,0.2,-0.31,0.91
CS(=O)(=O)CCNCc1ccc(-c2ccc3ncnc(Nc4ccc(OCc5ccccc5)c(C(F)(F)F)c4)c3c2)o1,1.05,3.83,3.88,0.53,0.75,2.27,0.82,3.86,8.13,3.82
Nc1ncc(-c2cccc(S(N)(=O)=O)c2)c2scc(-c3ccc(F)c(Cl)c3)c12,3.47,3.24,4.96,2.48,2.51,6.19,36.5,2.96,4.15,2.73
COc1ccc(CNC(=O)c2ccc(-c3cc(-c4nnc(C)o4)ccc3C)cc2)cc1,4.66,3.31,6.39,2.67,6.58,-0.51,2.48,1.07,-0.25,1.05
CC(C)COC(=O)c1ccc2c(c1)/C(=C/Nc1ccc(S(N)(=O)=O)cc1)C(=O)N2,82.9,11.4,50.2,-0.78,0.83,-2,1.61,-1.63,7.57,-1.09
NS(=O)(=O)c1ccc(Nc2ncc(-c3ccccc3)o2)cc1,8.12,1.35,2.89,1.54,1.1,1.88,7.88,2.83,4.94,2.8
O=C(Nc1n[nH]c2cc(-c3ccc(F)cc3)ccc12)C1CC1,5.39,3.31,2.06,2.29,0.97,2.37,7.14,2.86,3.21,2.45
Fc1ccc(-c2cc(-c3c[nH]nc3-c3ccccn3)ccn2)cc1,3.03,6.33,9.18,4.38,6.99,3.27,5.16,4.51,7.09,4.03
